# Measurements: PubChem BioAssay (NCI)
# Compounds without any hit were thinned out: in the full panel of roughly 79,000, 15% have a hit. A number with no mark means an inactive call. Calls of active or inactive are those of the source. Cut-off read from the data, not from the text of the source: active = growth inhibition above about 70%; inactive = the rest.
# Tests used:
# [1] = NCI Yeast Anticancer Drug Screen. Data for the wt1 strain (AID 149);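 note: 0% = growth of vehicle-treated wt1 cultures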; settings: S. cerevisiae wt1 strain (SPY 50644) growth inhibition, stronger effect = higher value
# Summary of the method: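 Each compound is tested on wt1 yeast and the loss of growth versus vehicle gives the inhibition value.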
# [2] = NCI Yeast Anticancer Drug Screen. Data for the rad50 strain (AID 155);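 note: 0% = growth of vehicle-only cultures of the same strain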; settings: S. cerevisiae rad50 strain growth inhibition, stronger effect = higher value
# Summary of the method: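 Vehicle-treated cultures provide the reference for the growth inhibition reported for compound-exposed, repair-deficient yeast.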
# [3] = NCI Yeast Anticancer Drug Screen. Data for the mec2-1 strain (AID 157); settings: S. cerevisiae mec2-1 strain, stronger effect = higher value
# Summary of the method: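 Using mec2-1 yeast: add compound, measure growth, express inhibition versus vehicle-treated cultures.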
# [4] = NCI Yeast Anticancer Drug Screen. Data for the rad14 strain (AID 159);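 note: 0% = growth of vehicle-treated control cultures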; settings: S. cerevisiae rad14 strain growth inhibition, stronger effect = higher value
# Summary of the method: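 Inhibition of growth is reported for a repair-deficient yeast mutant following compound treatment, calculated relative to cultures that received vehicle.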
# [5] = NCI Yeast Anticancer Drug Screen. Data for the sgs1 mgt1 strain (AID 161);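 note: 0% = growth of cultures given vehicle only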; settings: S. cerevisiae sgs1 mgt1 strain, stronger effect = higher value
# Summary of the method: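 This yeast growth screen uses a strain with defined DNA-repair lesions; compound-treated growth is compared with vehicle-treated growth.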
# [6] = NCI Yeast Anticancer Drug Screen. Data for the CLN2oe strain (AID 163);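 note: 0% = growth of vehicle-only control cultures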; settings: S. cerevisiae CLN2oe strain, stronger effect = higher value
# Summary of the method: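 Whole-cell yeast growth assay. A strain engineered for altered cell-cycle control received compound, and inhibition relative to vehicle-treated cultures was recorded.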
# [7] = NCI Yeast Anticancer Drug Screen. Data for the cln2 rad14 strain (AID 165);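 note: 0% = growth equal to vehicle treated cultures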; settings: S. cerevisiae cln2 rad14 strain, stronger effect = higher value
# Summary of the method: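 Yeast strain cln2 rad14, bearing defects in cell cycle control and DNA repair, serves as the test system; values reflect growth inhibition compared with vehicle.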
# [8] = NCI Yeast Anticancer Drug Screen. Data for the bub3 strain (AID 167); settings: S. cerevisiae bub3 mutant strain, stronger effect = higher value
# Summary of the method: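 Mutant yeast screening strain plus compound; vehicle-treated cultures serve as the 0% inhibition reference.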
# [9] = NCI Yeast Anticancer Drug Screen. Data for the wt2 strain (AID 169); settings: S. cerevisiae wt2 strain growth inhibition, stronger effect = higher value
# Summary of the method: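 Treated yeast vs. vehicle-treated yeast: growth inhibition determined.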
# [10] = NCI Yeast Anticancer Drug Screen. Data for the mlh1 strain (AID 171);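 note: 0% = growth of vehicle-treated control cultures of the same strain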; settings: S. cerevisiae mlh1 strain growth inhibition, stronger effect = higher value
# Summary of the method: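 A yeast strain with a defined genetic lesion serves as the test organism. Cultures receive compound or vehicle, and growth is measured.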
# [11] = NCI Yeast Anticancer Drug Screen. Data for the sgs1 strain (AID 173);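 note: 0% = growth of vehicle-only control cultures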; settings: S. cerevisiae sgs1 mutant, stronger effect = higher value
# Summary of the method: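 A genetically defined yeast mutant is incubated with the test compound, and its growth is compared to that of the same strain given vehicle.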
# [12] = NCI Yeast Anticancer Drug Screen. Data for the mlh1 rad18 strain (AID 175); settings: S. cerevisiae mlh1 rad18 strain growth inhibition, stronger effect = higher value
# Summary of the method: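 Steps: expose repair-defective yeast to compound; measure growth; express inhibition against vehicle-treated controls.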
# [13] = at 5.0 µM (retest, dose inferred, filed as 0.5)
# [14] = at 50.0 µM (retest, dose inferred, filed as 5.0)
smiles,measurement,setting,value
CC1CC(C)CC(C)C(O)/C(C#N)=C/C=C/CC(C2CCCC2C(=O)O)OC(=O)CC(O)C(C)C1 (stereo not drawn),growth inhibition,[1]; at 1.2 µM,97% (active)
same,growth inhibition,[1]; at 3.7 µM,99% (active)
same,growth inhibition,[1]; at 11.0 µM,99% (active)
same,growth inhibition,[1]; at 33.0 µM,99% (active)
same,growth inhibition,[1]; at 100.0 µM,98% (active)
same,growth inhibition,[2]; at 1.2 µM,94% (active)
same,growth inhibition,[2]; at 3.7 µM,97% (active)
same,growth inhibition,[2]; [13],98% (active)
same,growth inhibition,[2]; at 11.0 µM,97% (active)
same,growth inhibition,[2]; at 33.0 µM,97% (active)
same,growth inhibition,[2]; [14],98% (active)
same,growth inhibition,[2]; at 50.0 µM,92.6% (active)
same,growth inhibition,[2]; at 100.0 µM,97% (active)
same,growth inhibition,[3]; at 1.2 µM,96% (active)
same,growth inhibition,[3]; at 3.7 µM,98% (active)
same,growth inhibition,[3]; [13],99% (active)
same,growth inhibition,[3]; at 11.0 µM,98% (active)
same,growth inhibition,[3]; at 33.0 µM,98% (active)
same,growth inhibition,[3]; [14],99% (active)
same,growth inhibition,[3]; at 50.0 µM,94.5% (active)
same,growth inhibition,[3]; at 100.0 µM,98% (active)
same,growth inhibition,[4]; at 1.2 µM,98% (active)
same,growth inhibition,[4]; at 3.7 µM,98% (active)
same,growth inhibition,[4]; at 11.0 µM,98% (active)
same,growth inhibition,[4]; at 33.0 µM,99% (active)
same,growth inhibition,[4]; at 100.0 µM,98% (active)
same,growth inhibition,[5]; [13],15%
same,growth inhibition,[5]; [14],2%
same,growth inhibition,[5]; at 50.0 µM,93.7% (active)
same,growth inhibition,[6]; at 1.2 µM,86% (active)
same,growth inhibition,[6]; at 3.7 µM,96% (active)
same,growth inhibition,[6]; at 11.0 µM,97% (active)
same,growth inhibition,[6]; at 33.0 µM,97% (active)
same,growth inhibition,[6]; at 100.0 µM,97% (active)
same,growth inhibition,[7]; [13],8%
same,growth inhibition,[7]; [14],-20%
same,growth inhibition,[7]; at 50.0 µM,92.4% (active)
same,growth inhibition,[8]; at 1.2 µM,93% (active)
same,growth inhibition,[8]; at 3.7 µM,98% (active)
same,growth inhibition,[8]; [13],10%
same,growth inhibition,[8]; at 11.0 µM,98% (active)
same,growth inhibition,[8]; at 33.0 µM,98% (active)
same,growth inhibition,[8]; [14],-7%
same,growth inhibition,[8]; at 50.0 µM,93.3% (active)
same,growth inhibition,[8]; at 100.0 µM,98% (active)
same,growth inhibition,[9]; at 1.2 µM,90% (active)
same,growth inhibition,[9]; at 3.7 µM,100% (active)
same,growth inhibition,[9]; at 11.0 µM,99% (active)
same,growth inhibition,[9]; at 33.0 µM,99% (active)
same,growth inhibition,[9]; at 100.0 µM,98% (active)
same,growth inhibition,[10]; at 1.2 µM,90% (active)
same,growth inhibition,[10]; at 3.7 µM,98% (active)
same,growth inhibition,[10]; at 11.0 µM,98% (active)
same,growth inhibition,[10]; at 33.0 µM,98% (active)
same,growth inhibition,[10]; at 100.0 µM,98% (active)
same,growth inhibition,[11]; at 1.2 µM,95% (active)
same,growth inhibition,[11]; at 3.7 µM,97% (active)
same,growth inhibition,[11]; at 11.0 µM,98% (active)
same,growth inhibition,[11]; at 33.0 µM,97% (active)
same,growth inhibition,[11]; at 100.0 µM,97% (active)
same,growth inhibition,[12]; [13],98% (active)
same,growth inhibition,[12]; [14],98% (active)
same,growth inhibition,[12]; at 50.0 µM,91.6% (active)
